The panel holds about 79,000 compounds, 15% with a hit somewhere; the sample as a whole holds those more often. Calls of active or inactive are those of the source. Cut-off read from the data, not from the text of the source: active = growth inhibition above about 70%; inactive = the rest.
Columns and labels:
[1] = NCI Yeast Anticancer Drug Screen. Data for the rad52 strain (AID 147);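 note: 0% = growth of vehicle-treated control cultures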; conditions: S. cerevisiae rad52 mutant growth inhibition, active compounds read high
How it was run: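 Genetically altered yeast (DNA damage repair defect) treated with compound; inhibition calculated relative to vehicle.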

[2] = NCI Yeast Anticancer Drug Screen. Data for the wt1 strain (AID 149);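 note: 0% = growth of vehicle-treated wt1 cultures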; conditions: S. cerevisiae wt1 strain (SPY 50644) growth inhibition, active compounds read high
How it was run: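 Compounds are added to wt1 yeast cultures. Growth is then measured. Inhibition is expressed relative to vehicle-treated controls.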

[3] = NCI Yeast Anticancer Drug Screen. Data for the rad50 strain (AID 155);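 note: 0% = growth of vehicle-only cultures of the same strain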; conditions: S. cerevisiae rad50 strain growth inhibition, active compounds read high
How it was run: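 Inhibition values express reduced yeast growth in compound-treated cultures relative to vehicle-treated controls.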

[4] = NCI Yeast Anticancer Drug Screen. Data for the mec2-1 strain (AID 157); conditions: S. cerevisiae mec2-1 strain, active compounds read high
How it was run: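 Cells of the genetically defined mec2-1 yeast strain are incubated with test compound. Inhibition of growth is calculated against vehicle-treated controls.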

[5] = NCI Yeast Anticancer Drug Screen. Data for the rad14 strain (AID 159);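 note: 0% = growth of vehicle-treated control cultures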; conditions: S. cerevisiae rad14 strain growth inhibition, active compounds read high
How it was run: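 A mutant yeast strain defective in DNA damage repair is treated with compound; inhibition of its growth is scored against untreated, vehicle-exposed cultures.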

[6] = NCI Yeast Anticancer Drug Screen. Data for the sgs1 mgt1 strain (AID 161);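 note: 0% = growth of cultures given vehicle only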; conditions: S. cerevisiae sgs1 mgt1 strain, active compounds read high
How it was run: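 Inhibition of yeast growth, normalised to vehicle-treated controls, is reported for a strain bearing genetic alterations in DNA damage repair.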

[7] = NCI Yeast Anticancer Drug Screen. Data for the CLN2oe strain (AID 163);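 note: 0% = growth of vehicle-only control cultures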; conditions: S. cerevisiae CLN2oe strain, active compounds read high
How it was run: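 Strain altered in cell-cycle control, incubated with compound; growth compared to solvent-treated controls.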

[8] = NCI Yeast Anticancer Drug Screen. Data for the cln2 rad14 strain (AID 165);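 note: 0% = growth equal to vehicle treated cultures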; conditions: S. cerevisiae cln2 rad14 strain, active compounds read high
How it was run: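 The screen exposed genetically defined yeast (cln2 rad14) to test compounds and scored growth inhibition relative to vehicle-treated controls.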

[9] = NCI Yeast Anticancer Drug Screen. Data for the bub3 strain (AID 167); conditions: S. cerevisiae bub3 mutant strain, active compounds read high
How it was run: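 Steps: expose the mutant yeast strain to compound; grow alongside vehicle-treated cultures; measure growth; express inhibition against the vehicle cultures.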

[10] = NCI Yeast Anticancer Drug Screen. Data for the wt2 strain (AID 169);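 note: 0% = growth of vehicle-treated yeast cultures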; conditions: S. cerevisiae wt2 strain growth inhibition, active compounds read high
How it was run: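 Steps: yeast strain treated with compound; growth recorded; inhibition calculated relative to cultures given vehicle alone.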

[11] = NCI Yeast Anticancer Drug Screen. Data for the mlh1 strain (AID 171);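 note: 0% = growth of vehicle-treated control cultures of the same strain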; conditions: S. cerevisiae mlh1 strain growth inhibition, active compounds read high
How it was run: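 Yeast screen: mutant strain plus compound, growth scored against vehicle control wells.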

[12] = NCI Yeast Anticancer Drug Screen. Data for the sgs1 strain (AID 173);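 note: 0% = growth of vehicle-only control cultures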; conditions: S. cerevisiae sgs1 mutant, active compounds read high
How it was run: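 Inhibition of yeast growth served as the measure. The mutant strain was treated with each compound, and growth was normalised to cultures receiving vehicle alone.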

[13] = NCI Yeast Anticancer Drug Screen. Data for the mlh1 rad18 strain (AID 175); conditions: S. cerevisiae mlh1 rad18 strain growth inhibition, active compounds read high
How it was run: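 Compound-treated yeast growth, normalised to vehicle controls. Strain bears defined DNA repair mutations.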

[14] = NCI Yeast Anticancer Drug Screen. Data for the rad18 strain (AID 177); conditions: S. cerevisiae rad18 mutant growth inhibition, active compounds read high
How it was run: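 Inhibition values reflect reduced yeast growth compared with vehicle-treated controls, using a strain engineered with a DNA damage repair defect.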

[15] = NCI Yeast Anticancer Drug Screen. Data for the rad50EPP+ strain (AID 151);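 note: 0% = growth of vehicle-treated control cultures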; conditions: S. cerevisiae rad50 mutant strain, active compounds read high
How it was run: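 Strain rad50EPP+; compound exposure; % growth inhibition vs vehicle.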

[16] = NCI Yeast Anticancer Drug Screen. Data for the mgt1 strain (AID 153); conditions: S. cerevisiae mgt1 mutant growth inhibition, active compounds read high
How it was run: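 Read-out: yeast growth inhibition vs vehicle control. Strain mgt1, drawn from a panel altered in DNA damage repair or cell cycle control.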

[17] = at 5.0 µM (retest, dose inferred, filed as 0.5)
[18] = at 50.0 µM (retest, dose inferred, filed as 5.0)

Measured: growth inhibition

C=C(CN(C)C)C(=O)c1cc(C)ccc1C
active: [1]; at 11.0 µM 85% | [1]; at 33.0 µM 99% | [1]; at 100.0 µM 99% | [2]; at 33.0 µM 98% | [2]; at 100.0 µM 99% | [3]; at 11.0 µM 83% | [3]; at 33.0 µM 98% | [3]; [18] 99% | [3]; at 50.0 µM 99.4% | [3]; at 100.0 µM 99% | [4]; at 11.0 µM 86% | [4]; at 33.0 µM 99% | [4]; [18] 99% | [4]; at 50.0 µM 99.4% | [4]; at 100.0 µM 99% | [5]; at 11.0 µM 80% | [5]; at 33.0 µM 99% | [5]; at 100.0 µM 99% | [6]; [18] 99% | [6]; at 50.0 µM 99.5% | [7]; at 33.0 µM 98% | [7]; at 100.0 µM 98% | [8]; [18] 99% | [8]; at 50.0 µM 99.2% | [9]; at 11.0 µM 90% | [9]; at 33.0 µM 99% | [9]; [18] 99% | [9]; at 50.0 µM 98.8% | [9]; at 100.0 µM 99% | [10]; at 11.0 µM 75% | [10]; at 33.0 µM 99% | [10]; at 100.0 µM 99% | [11]; at 11.0 µM 89% | [11]; at 33.0 µM 99% | [11]; at 100.0 µM 99% | [12]; at 11.0 µM 86% | [12]; at 33.0 µM 99% | [12]; at 100.0 µM 99% | [13]; [18] 99% | [13]; at 50.0 µM 99.2% | [14]; at 11.0 µM 86% | [14]; at 33.0 µM 98% | [14]; at 100.0 µM 99%
inactive: [1]; at 1.2 µM 5% | [1]; at 3.7 µM 32% | [2]; at 1.2 µM 8% | [2]; at 3.7 µM 23% | [2]; at 11.0 µM 56% | [3]; at 1.2 µM 4% | [3]; at 3.7 µM 23% | [3]; [17] 24% | [4]; at 1.2 µM 17% | [4]; at 3.7 µM 38% | [4]; [17] 5% | [5]; at 1.2 µM 9% | [5]; at 3.7 µM 21% | [6]; [17] 50% | [7]; at 1.2 µM 10% | [7]; at 3.7 µM 22% | [7]; at 11.0 µM 40% | [8]; [17] 7% | [9]; at 1.2 µM 5% | [9]; at 3.7 µM 28% | [9]; [17] 61% | [10]; at 1.2 µM 3% | [10]; at 3.7 µM 16% | [11]; at 1.2 µM 12% | [11]; at 3.7 µM 32% | [12]; at 1.2 µM 16% | [12]; at 3.7 µM 40% | [13]; [17] 61% | [14]; at 1.2 µM 16% | [14]; at 3.7 µM 37%

CCS(=O)(=O)c1ccc(/C=C/C=N/NC(=S)NCC(C)C)cc1
active: [6]; at 50.0 µM 77%
inactive: [1]; at 1.2 µM 5% | [1]; at 3.7 µM 3% | [1]; at 11.0 µM -1% | [1]; at 33.0 µM 3% | [1]; at 100.0 µM 1% | [15]; at 1.2 µM 3% | [15]; at 3.7 µM 5% | [15]; at 11.0 µM 5% | [15]; at 33.0 µM 6% | [15]; at 100.0 µM -9% | [16]; at 1.2 µM -2% | [16]; at 3.7 µM 2% | [16]; at 11.0 µM -2% | [16]; at 33.0 µM 5% | [16]; at 100.0 µM 44% | [3]; at 1.2 µM 6% | [3]; at 3.7 µM 3% | [3]; [17] 5% | [3]; at 11.0 µM -4% | [3]; at 33.0 µM 10% | [3]; [18] -7% | [3]; at 50.0 µM 0.25% | [3]; at 100.0 µM 5% | [4]; at 1.2 µM 0% | [4]; at 3.7 µM 1% | [4]; [17] -25% | [4]; at 11.0 µM 2% | [4]; at 33.0 µM 3% | [4]; [18] -24% | [4]; at 50.0 µM 4.2% | [4]; at 100.0 µM 4% | [5]; at 1.2 µM 4% | [5]; at 3.7 µM 3% | [5]; at 11.0 µM 0% | [5]; at 33.0 µM 5% | [5]; at 100.0 µM 3% | [6]; [17] 6% | [6]; [18] 62% | [7]; at 1.2 µM 2% | [7]; at 3.7 µM -2% | [7]; at 11.0 µM -3% | [7]; at 33.0 µM 1% | [7]; at 100.0 µM -7% | [8]; [17] -7% | [8]; [18] 9% | [8]; at 50.0 µM -67.3% | [9]; at 1.2 µM 3% | [9]; at 3.7 µM 4% | [9]; [17] -12% | [9]; at 11.0 µM 0% | [9]; at 33.0 µM 4% | [9]; [18] 50% | [9]; at 50.0 µM 39.1% | [9]; at 100.0 µM 8% | [10]; at 1.2 µM -8% | [10]; at 3.7 µM -5% | [10]; at 11.0 µM -17% | [10]; at 33.0 µM -5% | [10]; at 100.0 µM 55%

— PubChem BioAssay (NCI)
